# Only a selection was taken, and the strongest signals are over-represented in it overall.
# B1: AT5G01260(PC)(40) (Arabidopsis thaliana), Q9LFB0 (protein)
# chain: MIGIGRTLTSSSPSKIILEDLPPGIYRYGTEIFTSVPRKTFHHIKFLRLDSAQSSRILKPVPLRSSSIKDSQVNVEDEEIEASNKTVRVRFQLRKECVFGEHFFIVGDDPVFGGLWDPETALPLNWSDGNVWTVDLDLPVGRLVEFKLLLKAQTGEILWQPGPNRALETWETNKTIRICEDWDNADLQMMIEEDFVPYTNISSIGSEDEDEVLGSVQQNSSVVAVENAGYVSDESAQNSSFSIQSEKTMEPSNGALTAREVIKEAMFTEEESPVLVPGLIPLSDLDNEQVEVINEGKAETFPEVDKKQEPKAERNKKAKVKAISLFEKSEQEAVKSVEQRQYNAVEEEQQRLETEPLGTPDVLFENDIQWGRRTLYKLLSNFRLF
# Tests used:
# Assay in all cases: glycan array binding signal (z-score within array); higher = stronger binding
# Conditions in all cases: glycan notation: IUPAC condensed, linker removed
# [1] = target: Gal(b1-4)GlcNAc(b1-2)[Gal(b1-4)GlcNAc(b1-4)]Man(a1-3)[GlcNAc(b1-4)][Gal(b1-4)GlcNAc(b1-2)[Gal(b1-4)GlcNAc(b1-6)]Man(a1-6)]Man(b1-4)GlcNAc(b1-4)GlcNAc
# Method in brief: (§1)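 Glycan array data came from 3228 arrays in the Consortium for Functional Glycomics database, and only arrays with an available protein sequence were kept. Glycan names were put into IUPAC-condensed notation, and columns mapping to the same glycan were averaged. The binding signal is a within-array Z-score, averaged across arrays of one protein sequence run at different concentrations or buffers and across linkers. A negative Z-score can be read as non-binding.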
# [2] = target: Gal(b1-4)GlcNAc(b1-2)[Gal(b1-4)GlcNAc(b1-6)]Man(a1-6)[Gal(b1-4)GlcNAc(b1-2)Man(a1-3)]Man(b1-4)GlcNAc(b1-4)GlcNAc
# Method in brief: as §1
# [3] = target: Gal(b1-4)GlcNAc(b1-2)[Gal(b1-4)GlcNAc(b1-6)]Man(a1-6)[Gal(b1-4)GlcNAc(b1-2)Man(a1-3)]Man(b1-4)GlcNAc(b1-4)[Fuc(a1-6)]GlcNAc
# Method in brief: as §1
# [4] = target: Gal3S(b1-4)[Fuc(a1-3)]Glc6S
# Method in brief: as §1
# Gal6S(b1-3)GlcNAc6S = target: Gal6S(b1-3)GlcNAc6S
# Method in brief: as §1
# [5] = target: GalNAc(a1-3)GalNAc(b1-3)Gal(a1-4)Gal(b1-4)Glc
# Method in brief: as §1
# [6] = target: GalNAc(b1-3)Gal(a1-4)Gal(b1-4)GlcNAc
# Method in brief: as §1
# [7] = target: GalNAc(b1-3)Gal(a1-6)Gal(b1-4)Glc
# Method in brief: as §1
# GalNAc(b1-4)GlcNAc = target: GalNAc(b1-4)GlcNAc
# Method in brief: as §1
# [8] = target: GlcNAc(a1-4)Gal(b1-4)GlcNAc(b1-3)Gal(b1-4)Glc
# Method in brief: as §1
# [9] = target: GlcNAc(b1-2)Man(a1-3)[GlcNAc(b1-2)Man(a1-6)]Man(b1-4)GlcNAc(b1-4)GlcNAc
# Method in brief: as §1
# [10] = target: GlcNAc(b1-3)Gal(b1-4)GlcNAc(b1-3)Gal(b1-4)GlcNAc(b1-2)[GlcNAc(b1-3)Gal(b1-4)GlcNAc(b1-3)Gal(b1-4)GlcNAc(b1-6)]Man(a1-6)[GlcNAc(b1-3)Gal(b1-4)GlcNAc(b1-3)Gal(b1-4)GlcNAc(b1-2)Man(a1-3)]Man(b1-4)GlcNAc(b1-4)[Fuc(a1-6)]GlcNAc
# Method in brief: as §1
# [11] = target: GlcNAc(b1-4)[GlcNAc(b1-6)]GalNAc
# Method in brief: as §1
# [12] = target: GlcNAc6S(b1-3)Gal(b1-4)GlcNAc
# Method in brief: as §1
# Neu5Ac(a2-3)Gal = target: Neu5Ac(a2-3)Gal
# Method in brief: as §1
# [13] = target: Neu5Ac(a2-3)Gal(b1-3)GlcNAc(b1-2)Man
# Method in brief: as §1
# [14] = target: Neu5Ac(a2-3)Gal(b1-3)[Neu5Ac(a2-6)]GalNAc
# Method in brief: as §1
# [15] = target: Neu5Ac(a2-3)Gal6S(b1-4)GlcNAc
# Method in brief: as §1
# Neu5Ac(a2-3)GalNAc = target: Neu5Ac(a2-3)GalNAc
# Method in brief: as §1
# [16] = target: Neu5Ac(a2-6)Gal(b1-4)GlcNAc(b1-2)Man(a1-6)[Gal(b1-4)GlcNAc(b1-2)Man(a1-3)]Man(b1-4)GlcNAc(b1-4)GlcNAc
# Method in brief: as §1
# [17] = target: Neu5Ac(a2-6)Gal(b1-4)GlcNAc(b1-3)Gal(b1-4)GlcNAc(b1-2)Man(a1-3)[Neu5Ac(a2-6)Gal(b1-4)GlcNAc(b1-3)Gal(b1-4)GlcNAc(b1-2)Man(a1-6)]GalNAc
# Method in brief: as §1
# [18] = target: Neu5Ac(a2-6)Gal(b1-4)GlcNAc(b1-3)Gal(b1-4)[Fuc(a1-3)]GlcNAc(b1-3)Gal(b1-4)[Fuc(a1-3)]GlcNAc
# Method in brief: as §1
# [19] = target: Neu5Ac(a2-6)Gal(b1-4)GlcNAc(b1-3)[Neu5Ac(a2-6)Gal(b1-4)GlcNAc(b1-6)]GalNAc
# Method in brief: as §1
# [20] = target: Neu5Ac(a2-8)Neu5Ac(a2-8)Neu5Ac
# Method in brief: as §1
# Neu5Ac(b2-6)GalNAc = target: Neu5Ac(b2-6)GalNAc
# Method in brief: as §1
# [21] = target: Neu5Gc(a2-3)Gal(b1-3)GlcNAc
# Method in brief: as §1
binder,measurement,setting,value
B1,glycan array binding signal (z-score),[1],-0.552
same,glycan array binding signal (z-score),[2],0.037
same,glycan array binding signal (z-score),[3],0.414
same,glycan array binding signal (z-score),[4],4.34
same,glycan array binding signal (z-score),Gal6S(b1-3)GlcNAc6S,-0.529
same,glycan array binding signal (z-score),[5],-0.513
same,glycan array binding signal (z-score),[6],2.47
same,glycan array binding signal (z-score),[7],-0.39
same,glycan array binding signal (z-score),GalNAc(b1-4)GlcNAc,8.76
same,glycan array binding signal (z-score),[8],-0.389
same,glycan array binding signal (z-score),[9],-0.443
same,glycan array binding signal (z-score),[10],0.144
same,glycan array binding signal (z-score),[11],0.541
same,glycan array binding signal (z-score),[12],1.26
same,glycan array binding signal (z-score),Neu5Ac(a2-3)Gal,-0.106
same,glycan array binding signal (z-score),[13],-0.011
same,glycan array binding signal (z-score),[14],-0.391
same,glycan array binding signal (z-score),[15],-0.571
same,glycan array binding signal (z-score),Neu5Ac(a2-3)GalNAc,-0.206
same,glycan array binding signal (z-score),[16],-0.165
same,glycan array binding signal (z-score),[17],0.243
same,glycan array binding signal (z-score),[18],-0.054
same,glycan array binding signal (z-score),[19],0.077
same,glycan array binding signal (z-score),[20],-0.58
same,glycan array binding signal (z-score),Neu5Ac(b2-6)GalNAc,-0.728
same,glycan array binding signal (z-score),[21],-0.145
